Reference: article PMC5540273 (PLoS ONE, 2017)
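Further: KINOMEscan kinase panel screen.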

Each compound was assayed on MYO3B. Conditions: concentration: 1 μM, replicates: in singlicate; n = 1.
For `COc1ccc(Nc2nccc(N3CCC(NC(=O)C(C)c4ccc(Cl)cc4)CC3)n2)cc1` (stereo not drawn) [GSK1379812], the “%Inh” value was 0%.
For `CCc1ccc(-c2ccc3c(c2)-c2n[nH]cc2S(=O)(=O)N3C)cc1`, the “%Inh” value was 12%.
`CC(=O)c1c(C)c2cnc(Nc3ccc(N4CCNCC4)cn3)nc2n(C2CCCC2)c1=O` was tested, and the “%Inh” value was 0%.
In the case of `Cn1cncc1C(=O)NC1CCN(c2ccnc(Nc3ccc(F)cc3)n2)C1` (stereo not drawn) [GSK1379717], the “%Inh” value is reported as 0%.
For `CNc1cc(-c2ccc3c(N)n[nH]c3c2)nc(N)n1` [GSK2224810], the “%Inh” value was 0%.
For `CN1c2ccc(-c3ccc(C(N)=O)cc3)cc2-c2[nH]ncc2S1(=O)=O`, the “%Inh” value was 11%.
With `COc1ccc(-c2coc3ccc(-c4nnc(C)o4)cc23)cc1` the “%Inh” value was 12%.
In the case of `Cc1ccc(NC(=O)Nc2ccccc2F)cc1-c1ccc(C(=O)Nc2ccncc2)cc1` [GSK1398477], the “%Inh” value is reported as 0%.
For `O=C(Nc1n[nH]c2nc(-c3ccco3)c(Br)cc12)C1CCN(Cc2ccccc2)C1.O=C(O)[C@H](O)[C@@H](O)C(=O)O` (stereo not drawn) [SB-742034], the “%Inh” value was 7%.
`FC(F)(F)c1ccccc1-c1cc(-c2c[nH]nc2-c2ccccn2)ccn1` [GW679396] was tested, and the “%Inh” value was 0%.
In the case of `COc1nccc(-c2c(-c3ccc(F)cc3)ncn2CCCN2CCOCC2)n1` [SB-282852], the “%Inh” value is reported as 0%.
In the case of `COc1cccc(CNC(=O)NC2CCN(c3ccnc(Nc4ccc(F)cc4)n3)C2)c1` (stereo not drawn) [GSK1379723], the “%Inh” value is reported as 0%.
With `COC(=O)C(NC(=O)NC1CCN(c2ccnc(Nc3ccc(F)cc3)n2)C1)c1ccccc1` (stereo not drawn) [GSK1379712] the “%Inh” value was 0%.
For `CNCc1ccc2nc(NC(=O)c3ccc(C(C)(C)C)cc3)cn2c1`, the “%Inh” value was 0%.
In the case of `Cc1ccc(NC(=O)Nc2ccc(Cl)cc2)cc1-c1ccc(C(=O)Nc2ccncc2)cc1` [GSK1398472], the “%Inh” value is reported as 0%.
With `Cn1cncc1-c1cc2c(Nc3ccc(OCc4ccccc4)cc3)ncnc2cn1` [GW281179] the “%Inh” value was 0%.
`Fc1ccc(-c2nc3n(c2-c2ccncc2)CCS3)cc1` [GI98581] was tested, and the “%Inh” value was 0%.
In the case of `COc1ccc(CSc2nnc(-c3ccc4ncsc4c3)o2)cc1C(F)(F)F`, the “%Inh” value is reported as 6%.
In the case of `Cc1ccc(NC(=O)Nc2ccccc2)cc1-c1ccc(C(=O)Nc2ccncc2)cc1` [GSK1398471], the “%Inh” value is reported as 0%.
`COc1ccc2cc(-c3nc(-c4ccccc4C(C)C)[nH]c3-c3ccncc3)ccc2c1` [SB-660566] was tested, and the “%Inh” value was 0%.
With `O=C1NC(=O)C(c2ccc(Cl)cc2)=C1Nc1cccc(Cl)c1` [SB-317651] the “%Inh” value was 8%.
`CC(C)c1cc(-c2ccc3c(N)n[nH]c3c2)nc(N)n1` [GSK2250882] was tested, and the “%Inh” value was 0%.
In the case of `Cc1c(Cn2c3ccccc3n3c(=O)cc(N4CCOCC4)nc23)cccc1C(F)(F)F` [GSK2306394], the “%Inh” value is reported as 0%.
With `COC(=O)C(Cc1ccccc1)NC(=O)NC1CCN(c2ccnc(Nc3ccc(F)cc3)n2)C1` (stereo not drawn) [GSK1379714] the “%Inh” value was 20%.
`CS(=O)(=O)Cc1ccc(Nc2nccc(-c3c(-c4cccc(NC(=O)C5CCCCC5)c4)nn4ncccc34)n2)cc1` [GSK350559] was tested, and the “%Inh” value was 0%.
With `Nc1nccc(-c2c(-c3ccc(F)cc3)ncn2C2CCN(Cc3ccccc3)CC2)n1` [SB-219980] the “%Inh” value was 24%.
For `CC(C)c1ccc(O)cc1Nc1ccnc2ccc(C(F)(F)F)cc12` [GW482059], the “%Inh” value was 0%.
In the case of `CNc1nc(-c2ccc3c(N)n[nH]c3c2)cc(N2C[C@@H](C(=O)NC3CCCCC3)OC[C@H]2C)n1` [GSK2375584], the “%Inh” value is reported as 0%.
With `CCn1c(-c2ccccc2)nc2cnccc21` [SB-733416] the “%Inh” value was 0%.
In the case of `CCCCc1nn2ncccc2c1-c1ccnc(NC2CC2)n1` [GW684374], the “%Inh” value is reported as 0%.
With `Nc1cccc(-c2ccc3c(N)n[nH]c3c2)n1` [GSK2192730] the “%Inh” value was 0%.
`CS(=O)(=O)CCNCc1nc(-c2ccc3ncnc(Nc4ccc(OCc5ccccc5)c(Cl)c4)c3c2)cs1.Cl` [GW582764] was tested, and the “%Inh” value was 0%.
In the case of `COc1cccc(NC(=O)Nc2ccc(C)c(-c3ccc(C(=O)Nc4ccncc4)cc3)c2)c1` [GSK1398474], the “%Inh” value is reported as 0%.
In the case of `CC[C@@H]1CO[C@H](C(=O)Nc2ccccc2)CN1c1cc(-c2ccc3c(N)n[nH]c3c2)nc(NC)n1` [GSK2376236], the “%Inh” value is reported as 0%.
`COc1ccc(CSc2nnc(-c3ccc4nccn4c3)o2)cc1C(F)(F)F` was tested, and the “%Inh” value was 0%.
With `Nc1ncnc2occ(-c3ccc4c(c3)CCN4C(=O)Cc3cc(F)ccc3F)c12` [GSK2645446] the “%Inh” value was 0%.
